Among all 310,000 compounds or so, about 14,000 (4.5%) showed an effect of 50% or more. The effect is printed as a negative number. What follows is part of a selection rich in strong results, with near analogues and random picks from the rest.
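Further: peak tail current of the secondary pulse compared with the same well before compound.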

In the assay the target is human ether-à-go-go-related gene (hERG) potassium channel (human, UniProt Q12809). Nature of the assay: primary screen, population patch clamp on CHO cells stably expressing hERG; higher = less effect of the substance.
Sequence of human ether-à-go-go-related gene (hERG) potassium channel (Q12809 whole entry, looked up): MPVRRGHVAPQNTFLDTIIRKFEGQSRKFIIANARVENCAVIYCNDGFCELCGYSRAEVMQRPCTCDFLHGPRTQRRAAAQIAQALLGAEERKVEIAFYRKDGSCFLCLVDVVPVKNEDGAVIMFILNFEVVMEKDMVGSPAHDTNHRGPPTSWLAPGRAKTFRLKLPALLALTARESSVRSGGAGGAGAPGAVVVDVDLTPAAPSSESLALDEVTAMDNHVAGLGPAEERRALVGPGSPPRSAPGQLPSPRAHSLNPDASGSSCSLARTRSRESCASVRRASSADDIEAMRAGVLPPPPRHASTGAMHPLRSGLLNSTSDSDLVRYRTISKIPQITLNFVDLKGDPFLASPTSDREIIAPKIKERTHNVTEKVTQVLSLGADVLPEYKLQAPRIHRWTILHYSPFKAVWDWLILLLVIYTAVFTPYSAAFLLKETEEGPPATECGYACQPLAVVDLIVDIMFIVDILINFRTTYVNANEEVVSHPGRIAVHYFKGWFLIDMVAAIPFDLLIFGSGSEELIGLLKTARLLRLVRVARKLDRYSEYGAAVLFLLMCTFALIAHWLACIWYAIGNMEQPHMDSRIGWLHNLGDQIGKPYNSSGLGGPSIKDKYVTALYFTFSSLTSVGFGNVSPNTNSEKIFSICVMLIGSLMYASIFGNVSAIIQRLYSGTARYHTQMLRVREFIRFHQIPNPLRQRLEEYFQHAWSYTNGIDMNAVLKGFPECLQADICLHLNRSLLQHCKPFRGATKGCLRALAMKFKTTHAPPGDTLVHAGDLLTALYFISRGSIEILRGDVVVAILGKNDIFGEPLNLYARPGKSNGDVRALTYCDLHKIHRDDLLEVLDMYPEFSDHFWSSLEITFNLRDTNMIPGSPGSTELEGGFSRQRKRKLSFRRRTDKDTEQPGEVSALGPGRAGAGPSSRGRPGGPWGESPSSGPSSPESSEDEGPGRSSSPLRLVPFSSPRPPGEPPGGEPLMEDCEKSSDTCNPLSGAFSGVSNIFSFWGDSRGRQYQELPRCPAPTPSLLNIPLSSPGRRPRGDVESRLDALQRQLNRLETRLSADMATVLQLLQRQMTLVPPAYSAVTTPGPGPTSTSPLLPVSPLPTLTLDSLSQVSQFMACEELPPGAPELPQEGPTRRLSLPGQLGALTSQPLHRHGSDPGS
`CN(CC(=O)NC1CC(C)(C)NC(C)(C)C1)S(=O)(=O)c1ccc(Br)cc1`: the “hERG current change (%, negative = inhibition) at 10uM” value worked out at -2.22%.

With `COc1cc2c(cc1OC)C(C)N(C(=O)Nc1ccc(F)cc1)CC2` (stereo not shown), the “hERG current change (%, negative = inhibition) at 10uM” value is recorded as 10.6%. The figure for `Cn1c(=O)c2c(ncn2CC(=O)N(Cc2ccccc2)c2ccccn2)n(C)c1=O` is -50.7%; for `N=c1c(C(=O)NCC2CCCO2)cc2c(=O)n3ccccc3nc2n1Cc1ccc(Cl)cc1` (stereo not shown) it is -77.2%; for `O=C(CSc1nncs1)N1CCN(C(=O)c2ccco2)CC1` it is 5.31%. Take `COc1ccc(OC)c(S(=O)(=O)N2CCC(C(=O)NCc3ccc4c(c3)OCO4)CC2)c1`: the “hERG current change (%, negative = inhibition) at 10uM” value is recorded as -3.84%.

As for `CCCNC(=O)c1cc(S(=O)(=O)N2CCc3ccccc32)cn1C`, the “hERG current change (%, negative = inhibition) at 10uM” value was -0.715%. The figure for `Cc1cccc(C)c1-n1c(C)cc(/C=N/NC(N)=S)c1C` is 15.6%; for `CCOC(=O)COc1ccc([N+](=O)[O-])cc1` it is -5.07%. The figure for `Cl.OCCNCc1cc(Br)ccc1OCc1ccc(F)cc1` is -49.7%; for `COC(=O)c1ccc2nc(NC(=O)C3CC3)sc2c1` it is 14%; for `COc1ccc(S(=O)(=O)N2CCOCC2)cc1NC(=O)COc1ccccc1OC` it is 22.3%. As for `Cc1ccc(C(=O)N2CCN(CCNC(=O)C(=O)NC(C)C)CC2)cc1`, the “hERG current change (%, negative = inhibition) at 10uM” value is listed as 9.12%.

For `COc1ccc(Nc2nc(N)nc(CN3CCN(c4ccccn4)CC3)n2)cc1`, the “hERG current change (%, negative = inhibition) at 10uM” value is -65.1%. As to `O=C1/C(=C/c2ccccc2Cl)SC(=S)N1CCCC(=O)N(CCO)c1ccccc1`, the “hERG current change (%, negative = inhibition) at 10uM” value was -12.8%. In the case of `CC(=O)N1CCN(C(=O)COc2ccc(Br)cc2)CC1` it was -17.8%; in that of `CC(=O)Nc1ccc(C(=O)OCCC(C)C)cc1`, -17.4%. The figure for `O=C(NCc1ccccc1)N1CCN(c2ccccc2F)CC1` is 1.22%; for `CC(NC(=O)c1cccs1)C(=O)NC1=NCCS1` (stereo not shown) it is 1.3%; for `CN(Cc1cnccn1)C(=O)CC1C(=O)NCCN1Cc1ccc(F)cc1Cl` (stereo not shown) it is 20%. The figure for `COCCn1c(SCCN2CCCCC2)nc2ccccc2c1=O` is -78.4%.

For `CN(C)c1ccc(/C=N/N(Cc2ccccc2)c2ccccc2)cc1`, the “hERG current change (%, negative = inhibition) at 10uM” value is 3.54%.

Regarding `CC(C)CC(=O)NC(=S)Nc1nc(-c2cccc3ccccc23)cs1`, the “hERG current change (%, negative = inhibition) at 10uM” value is 12.7%. In the case of `COc1ccc(CCC(C)NCC2CCCCC2)cc1` (stereo not shown) it was -14.9%; in that of `FC(F)(F)c1cc(-c2cccs2)nc(N2CCOCC2)n1`, 1.94%.

The values above are taken from publication PMC4336329 (PLoS ONE, 2015).
